Reference: PubChem BioAssay AID463215 (Sanford-Burnham Center for Chemical Genomics, 2010)
In all, about 4,600 compounds went through this assay and about 2,900 (63%) were called active. The set was probably picked from earlier hits. A selection follows. Unmarked numbers belong to inactive results.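 The calls were made as follows: active = inhibition of yeast growth at or above a set limit in either of two replicates at 10 µM; inactive = the rest.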

assay: growth inhibitors of wild-type TIM10 yeast, confirmation, counter-screen for tim10-1 synthetic lethality project, single concentration, luminescence, S. cerevisiae (AID 463215);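 also: isogenic wild-type TIM10 control yeast grown in succinate dextrose medium; 0% = yeast with DMSO and 100% = medium wells lacking yeast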; conditions: S. cerevisiae tim10 strain growth, BacTiter-Glo luminescence, 24 h; at 10 µM; active compounds read high

| Compound | inhibition |
| --- | --- |
| CC[C@@H]1Cc2cc(O)ccc2C2=C1c1ccc(O)cc1C[C@H]2CC | 66.3% (active) |
| O=C(NCCc1ccc(F)cc1)c1ccc(S(=O)(=O)N2CCCCC2)cc1 | 53.5% (active) |
| COc1ccc2nc(N3CCN(C(=O)c4ccc([N+](=O)[O-])o4)CC3)sc2c1 | 82.2% (active) |
| O=C(Nc1ccc2oc(-c3ccccc3F)nc2c1)c1ccco1 | 62.4% (active) |
| CCOC(=O)C1Sc2[nH]c(=O)sc2C(c2ccc(Cl)cc2)C1C(=O)OCC (configuration not stated) | 48.2% (active) |
| C=CCNC(=S)NNC(=O)COc1c(Cl)cc(Cl)cc1Cl | 2.85% |
| O=C(Nc1ccc(C(F)(F)F)cc1)c1cccc(-n2cnnn2)c1 | 23.1% |
| Fc1ccc(-n2c(Cc3ccccc3)nnc2SCc2nc(-c3ccc(Cl)cc3)no2)cc1 | 37.8% (active) |
| O=[N+]([O-])c1cccc(Nc2c3ccccc3nc3ccccc23)c1 | 21.6% |
| NC(=S)N/N=C/c1coc2cc(Cl)ccc2c1=O | 50.8% (active) |
| O=C(CSc1cccc[n+]1[O-])c1ccc(-c2ccccc2)cc1 | 44.2% (active) |
| CC(=O)N1C(C)c2ccccc2C(C)(C)CC12CCCCC2 (configuration not stated) | -16% |
| Cc1[nH]c2ccccc2c1C(=O)COC(=O)c1c(-c2ccccc2)noc1C | 36.8% (active) |
| c1ccc(C2=Nc3cccc4cccc(c34)N2)cc1 | -39.8% |
| Cc1oc2c(c1C(=O)N1CCOCC1)C(=O)c1ccccc1C2=O | 22.8% |
| Cc1nnnn1/C(=C\c1ccccc1)C(=O)OCC(=O)N1CC2(C)CC1CC(C)(C)C2 (configuration not stated) | 50.7% (active) |
| C[C@@H]1C(c2ccc(F)cc2)=NN(c2ccc(Br)cc2)[C@H]1C(=O)N1CCOC1=O | 52.1% (active) |
| Cc1cc(Nc2ccccc2)n(C(=O)c2ccc(N)cc2)n1 | 57.5% (active) |
| O=C1c2ccccc2S(=O)(=O)N1CC(O)Cn1c2ccccc2c2ccccc21 (configuration not stated) | 46.1% (active) |
| CC(C)(CCl)C(=O)Nc1ccc(Sc2ccc(F)cc2)cc1 | 41% (active) |
| COc1ccc(NC(=O)/C(Cl)=C(/Cl)S(=O)Cc2ccc(C)cc2)cn1 (configuration not stated) | 88% (active) |
| Cc1cccc(C2=N/C(=C/c3cccs3)C(=O)O2)c1 | 22% |
| Cc1cc(C)n(-c2nc(SCC(=O)N3CCCC3)c3c4c(sc3n2)CCCC4)n1 | 23.4% |
| S=C(NCc1ccc(Cl)cc1)NC12CC3CC(CC(C3)C1)C2 | 23.8% |
| Cc1cc(C)c(S(=O)(=O)c2ccccc2)c(OC(=O)c2c(F)cccc2Cl)n1 | -5.1% |

| Compound | inhibition |
| --- | --- |
| Cc1[nH]n(C(N)=S)c(=O)c1N=Nc1ccc(Cl)cc1Cl | 51.7% (active) |
| CCN1/C(=C\c2ccc3ccccc3[n+]2CC)Sc2cc(C)ccc21 | 78.1% (active) |
| CCSC1=C(C#N)C(=O)n2c1cc1c2CCCC1 | 56.2% (active) |
| COc1ccc(O)c(C(=O)c2cnc3c(c2)c(-c2ccc(F)cc2)c(C#N)c(=O)n3C)c1 | 3.75% |
| CC(C)NC(=O)/C(C#N)=C\c1ccc(N(C)C)c(Br)c1 | 46.6% (active) |
| O=C(CN1CCN(S(=O)(=O)c2ccc3ccccc3c2)CC1)NC(=O)NC1CCCCC1 | 23.4% |
| O=C(N/N=C/c1c[nH]c2ccccc12)c1cc2ccccc2o1 | 22.9% |
| O=C1NC(=O)C2C1C(c1ccc([N+](=O)[O-])cc1)=NN2Cc1ccccc1 (configuration not stated) | 4.5% |
| Cc1cccc(/C(N)=N/OC(=O)c2ccccc2Cl)c1 | 77.7% (active) |
| Cc1[nH]c(=O)c(C(=O)/C=C/c2ccccc2)c2c1CCCC2 | 38.8% (active) |
| N/C(=N\OC(=O)Cc1ccccc1[N+](=O)[O-])c1ccc(Br)cc1 | 53% (active) |
| O=[N+]([O-])c1ccc(C=Nc2ccc(Cl)cc2Cl)s1 | 44.1% (active) |
| CC1CCCC(C)N1C(=O)CN1CCN(c2nc(-c3ccc(F)cc3)cs2)CC1 (configuration not stated) | 39.2% (active) |
| CC(=O)Oc1ccc(N(C(C)=O)S(=O)(=O)c2ccc3ccccc3c2)cc1Br | 40.5% (active) |
| O=C(Nc1cccc(S(=O)(=O)N2CCCC2)c1)c1cncc(Br)c1 | -2.05% |
| CCCc1[nH]nc2c1C(c1ccc(Br)s1)C(C#N)=C(N)O2 (configuration not stated) | 73.4% (active) |
| Cc1ccccc1NCC(=O)N/N=C\c1ccc([N+](=O)[O-])s1 | 37.2% (active) |
| C=CS(=O)c1sc(Cl)c(N2CCOCC2)c1[N+](=O)[O-] (configuration not stated) | 87.5% (active) |
| O=C(O)CCCC(=O)Nc1ccccc1-n1ccnc1 | -10.4% |
| COc1ccc(CNC(=O)/C(C#N)=C/c2cccc(OC)c2OC)cc1 | 80.8% (active) |
| CCCCNC(=S)N/N=C1\CCCCc2ccccc21 | 34.3% (active) |
| O=C(NNc1c2ccccc2nc2ccccc12)c1cc2ccccc2cc1O | -21.2% |
| COc1ccc(N2C(=O)CC(Sc3n[nH]c(-c4ccc(C)cc4)n3)C2=O)cc1 (configuration not stated) | 13.8% |
| COc1ccc2[nH]cc(/C=C(/C#N)S(=O)(=O)c3ccccc3)c2c1 | 38% (active) |
| Nc1ccccc1SC(C[N+](=O)[O-])c1ccccc1 (configuration not stated) | 53.5% (active) |

| Compound | inhibition |
| --- | --- |
| Cc1cccc(N=Nc2c(O)[nH]c3ccc(F)cc23)c1 | 40.8% (active) |
| Cc1ccc(Nc2nc(Cl)c(C=O)s2)cc1 | 10.7% |
| N/C(Cc1ccc([N+](=O)[O-])cc1)=N\OC(=O)COc1ccc2ccccc2c1 | 51% (active) |
| COC(C/C=C/C(=O)[C@@H](C)OCc1ccccc1)OC | 39.4% (active) |
| O=S(=O)(NC1CCCCC1)c1ccc(F)c2ccccc12 | 29.4% |
| COc1cccc(NC(=O)CSc2nccn(-c3ccc4c(c3)OCCO4)c2=O)c1 | 8.7% |
| O=C(O)c1ccc(N/N=C/c2cn(-c3ccccc3)nc2-c2cccs2)cc1 | 64.8% (active) |
| CN(C)c1ccnc2sc(C(=O)c3ccccc3)c(N)c12 | 25.4% |
| COC(=O)c1c(NC(=O)CSc2nncs2)sc2c1CCCCC2 | 25.7% |
| Fc1ccc(/C=N/n2c(COc3ccccc3)n[nH]c2=S)cc1 | 37% (active) |
| CCN(CC)CCN(C(=O)c1ccc(S(=O)(=O)N2CCOCC2)cc1)c1nc2cc3c(cc2s1)OCCO3 | 28.1% |
| O=C(NCc1ccco1)c1cc2sccc2n1Cc1ccc(F)cc1 | 23.6% |
| O=C(Nc1ccc(NC(=O)c2cccs2)cn1)c1ccco1 | 32.2% (active) |
| NS(=O)(=O)c1ccc(NC(=S)Nc2ccc(Br)c(Cl)c2)cc1 | 16.9% |
| Cc1nc2sc(C(=O)c3ccccc3)c(N)c2c2c1CCCC2 | 23% |
| Cc1ccccc1-c1nc(C#N)c(NCc2ccco2)o1 | 11.5% |
| CC1CCCCC1NC(=O)/C(C#N)=C/C=C/c1ccccc1[N+](=O)[O-] (configuration not stated) | 41.3% (active) |
| CNC(=O)/C(C#N)=C/c1c(F)cccc1Cl | 40.6% (active) |
| COc1cc(NC(=O)c2cccs2)ccc1NC(=O)c1ccccc1Cl | 5.7% |
| COc1cc([N+](=O)[O-])ccc1NC(=O)COC(=O)CCOc1ccc(C)cc1 | 43.4% (active) |
| O=C(Nc1cccc(Cl)c1)C1CCCN(c2cnccn2)C1 (configuration not stated) | 5.7% |
| CS(=O)(=O)c1sc2nc(-c3ccccc3)cc(-c3ccccc3)c2c1N | -14.8% |
| O=C(/C=C/Sc1ncn[nH]1)c1ccc(Cl)cc1 | 79% (active) |
| Cc1ccoc1C(=O)Nc1cccc(Oc2ccccc2)c1 | 61% (active) |
| Cc1ccc(-c2noc(CSc3nnc(-c4ccncc4)n3-c3ccc(F)cc3)n2)cc1 | 30.2% (active) |

| Compound | inhibition |
| --- | --- |
| O=C(N/N=C\c1cccc(Br)c1)c1ccccc1-n1cccc1 | -4.2% |
| CC1(C)CCSC(/C=C/c2ccccc2)=N1 | 56.7% (active) |
| Cc1ccc(-c2nn(C(C)(C)C)c3ncnc(N)c23)cc1 | 54.8% (active) |
| COc1ccc(Oc2cn[nH]c2-c2ccc(OC)cc2O)cc1 | 31% (active) |
| C=CCNC(=O)c1ccc2c3n(nc2c1)-c1ccc(C)cc1CO3 | 45.5% (active) |
| COCCNC(=O)/C(C#N)=C/c1cccc(OCc2ccccc2)c1 | 69.5% (active) |
| N/C(=N\OC(=O)Nc1ccc(Cl)c(Cl)c1)c1ncc(C(F)(F)F)cc1Cl | 72.8% (active) |
| CN1C(=O)/C(=N/OC(=O)c2ccccc2Br)c2ccccc21 | 61.5% (active) |
| Cc1cc(C)n(CC(O)CN(c2ccccc2)S(=O)(=O)c2ccc3ccccc3c2)n1 (configuration not stated) | 2.2% |
| N#C/C(=C\c1cccnc1)C(=O)Nc1ccc(SC(F)F)cc1 | 42.2% (active) |
| COc1ccc(C(=O)COC(=O)c2ccc([N+](=O)[O-])s2)cc1OC | 81.8% (active) |
| CCc1ccc(OCC(=O)NCC(c2ccc(Cl)cc2)N2CCCCC2)cc1 (configuration not stated) | 44% (active) |
| FC(F)(F)c1cccc(NC(=S)Nc2cccc(Cl)c2)c1 | 26.8% |
| CCc1cc(C(N)=O)c(NC(=O)c2ccc(OC)cc2)s1 | 59.7% (active) |
| CC(C)c1ccc(NC(=S)NC2CC3C=CC2C3)cc1 (configuration not stated) | 35.2% (active) |
| CCc1ccc2c(c1)C1(NN=C(c3ccccc3)S1)C(=O)N2 (configuration not stated) | 43.3% (active) |
| Cc1cc(C)nc(S/C=C/C(=O)c2ccccc2)n1 | 60.8% (active) |
| O=C(Nc1cccc(Cl)c1)OCc1ccccn1 | 41.4% (active) |
| CSC1=N/C(=C\C=C\c2cccs2)C(=O)S1 | 56.8% (active) |
| O=C(Nc1ccccc1Cl)/C(Cl)=C(\Cl)S(=O)c1ccccc1 (configuration not stated) | 89.6% (active) |
| CC(/C=N/NC(=O)c1cc(-c2ccc3ccccc3c2)n[nH]1)=C\c1ccco1 | 42.5% (active) |
| S=C(NCCCc1ccccc1)Nc1ccc(Br)cc1 | 31.7% |
